From PubChem BioAssay AID1159580 (chemical genetic matrix, 2015)
Hit rate of the full screen: of about 5,500 compounds, about 2,000 (36%) were called active. Roughly 18% stayed inconclusive and do not appear here. No stated cut-off is given here; in the data, active means normalized growth mostly below about 0.91 (no sharp cut-off); inconclusive means no clear call, values can overlap the other calls; inactive means mostly above about 0.92. The list shows a part of the results.

Test: chemical genetic growth profiling, strain panel (AID 1159580);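 further: tested at 20 µM; growth read once vehicle control cultures reached saturation at 30 °C; 1 = growth at the plate median or of vehicle wells; lower values mean less growth of the strain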
Details: growth OD

Measured: normalized growth

Cn1c(=O)c2c(ncn2CCO)n(C)c1=O
inactive: S. cerevisiae deletion strains, locus YJR075W, strain HOC1, hits give low values 1 | S. cerevisiae deletion strains, locus YKL009W, strain mrt4, hits give low values 0.99 | S. cerevisiae deletion strains, locus YKL068W, hits give low values 0.991 | S. cerevisiae deletion strains, locus YKL085W, strain MDH1 (second series), hits give low values 0.993 | S. cerevisiae deletion strains, locus YKL085W, strain MDH1, hits give low values 0.993 | S. cerevisiae deletion strains, locus YKL160W, strain elf1, hits give low values 1.02 | S. cerevisiae deletion strains, locus YKL190W, strain CNB1, hits give low values 1 | S. cerevisiae deletion strains, locus YKR001C, strain vps1, hits give low values 0.997 | S. cerevisiae deletion strains, locus YKR026C, strain gcn3, hits give low values 1.02 | S. cerevisiae deletion strains, locus YKR091W, strain srl3, hits give low values 1.02 | S. cerevisiae deletion strains, locus YLL001W, strain dnm1, hits give low values 0.993 | S. cerevisiae deletion strains, locus YLL026W, hits give low values 1.02 | S. cerevisiae deletion strains, locus YLL041C, strain sdh2, hits give low values 1.02 | S. cerevisiae deletion strains, locus YLR027C, strain aat2, hits give low values 1.01 | S. cerevisiae deletion strains, locus YLR039C, strain RIC1, hits give low values 1.02 | S. cerevisiae deletion strains, locus YLR058C, strain SHM2, hits give low values 1.01 | S. cerevisiae deletion strains, locus YLR102C, strain apc9, hits give low values 0.997 | S. cerevisiae deletion strains, locus YLR113W, strain HOG1, hits give low values 0.988 | S. cerevisiae deletion strains, locus YLR221C, strain rsa3, hits give low values 1.01 | S. cerevisiae deletion strains, locus YLR258W, strain gsy2, hits give low values 1.02 | S. cerevisiae deletion strains, locus YLR262C, strain YPT6 (second series), hits give low values 1.08 | S. cerevisiae deletion strains, locus YLR262C, strain YPT6, hits give low values 1.01 | S. cerevisiae deletion strains, locus YLR268W, strain sec22, hits give low values 1.06 | S. cerevisiae deletion strains, locus YLR320W, strain mms22, hits give low values 1.03 | S. cerevisiae deletion strains, locus YLR330W, strain CHS5, hits give low values 1 | S. cerevisiae deletion strains, locus YLR342W, strain FKS1 (second series), hits give low values 0.981 | S. cerevisiae deletion strains, locus YLR342W, strain FKS1, hits give low values 1.02 | S. cerevisiae deletion strains, locus YLR357W, strain rsc2, hits give low values 1 | S. cerevisiae deletion strains, locus YLR370C, strain arc18, hits give low values 1.02 | S. cerevisiae deletion strains, locus YLR371W, strain rom2, hits give low values 1.01 | S. cerevisiae deletion strains, locus YLR384C, strain iki3, hits give low values 1.01 | S. cerevisiae deletion strains, locus YLR418C, strain cdc73, hits give low values 0.985 | S. cerevisiae deletion strains, locus YML016C, strain PPZ1, hits give low values 1 | S. cerevisiae deletion strains, locus YML032C, strain rad52, hits give low values 1.03 | S. cerevisiae deletion strains, locus YML120C, strain ndi1, hits give low values 0.986 | S. cerevisiae deletion strains, locus YML124C, strain tub3, hits give low values 1 | S. cerevisiae deletion strains, locus YMR058W, strain fet3, hits give low values 1.02 | S. cerevisiae deletion strains, locus YMR078C, strain ctf18, hits give low values 0.998 | S. cerevisiae deletion strains, locus YMR125W, strain sto1, hits give low values 1.02 | S. cerevisiae deletion strains, locus YMR129W, hits give low values 1.02 | S. cerevisiae deletion strains, locus YMR205C, strain PFK2, hits give low values 1.02 | S. cerevisiae deletion strains, locus YMR223W, strain ubp8, hits give low values 0.971 | S. cerevisiae deletion strains, locus YMR231W, strain pep5, hits give low values 1 | S. cerevisiae deletion strains, locus YMR263W, strain SAP30, hits give low values 1.02 | S. cerevisiae deletion strains, locus YMR307W, strain GAS1, hits give low values 0.975 | S. cerevisiae deletion strains, locus YNL067W, strain RPL9B, hits give low values 1.02 | S. cerevisiae deletion strains, locus YNL071W, strain lat1, hits give low values 1.01 | S. cerevisiae deletion strains, locus YNL128W, strain TEP1, hits give low values 1 | S. cerevisiae deletion strains, locus YNL153C, strain GIM3, hits give low values 1.04 | S. cerevisiae deletion strains, locus YNL183C, strain NPR1, hits give low values 0.897 | S. cerevisiae deletion strains, locus YNL209W, strain ssb2, hits give low values 1.01 | S. cerevisiae deletion strains, locus YNL233W, strain BNI4, hits give low values 1.03 | S. cerevisiae deletion strains, locus YNL248C, strain rpa49, hits give low values 1.01 | S. cerevisiae deletion strains, locus YNL250W, strain rad50, hits give low values 0.997 | S. cerevisiae deletion strains, locus YNL271C, strain bni1, hits give low values 1.01 | S. cerevisiae deletion strains, locus YNL298W, strain CLA4, hits give low values 1.01 | S. cerevisiae deletion strains, locus YNL307C, strain MCK1, hits give low values 0.969 | S. cerevisiae deletion strains, locus YNL322C, strain KRE1 (second series), hits give low values 1.05 | S. cerevisiae deletion strains, locus YNL322C, strain KRE1, hits give low values 1 | S. cerevisiae deletion strains, locus YNR049C, strain mso1, hits give low values 1.02 | S. cerevisiae deletion strains, locus YNR052C, strain pop2, hits give low values 1.01 | S. cerevisiae deletion strains, locus YOL006C, strain TOP1, hits give low values 0.99 | S. cerevisiae deletion strains, locus YOL012C, strain htz1 1.01 | S. cerevisiae deletion strains, locus YOL147C, strain pex11, hits give low values 1.01 | S. cerevisiae deletion strains, locus YOR001W, strain rrp6, hits give low values 1.02 | S. cerevisiae deletion strains, locus YOR061W, strain CKA2, hits give low values 1.01 | S. cerevisiae deletion strains, locus YOR069W, strain VPS5, hits give low values 1.01 | S. cerevisiae deletion strains, locus YOR070C, strain gyp1, hits give low values 1.02 | S. cerevisiae deletion strains, locus YOR080W, strain dia2, hits give low values 1.04 | S. cerevisiae deletion strains, locus YOR083W, strain WHI5, hits give low values 1.02 | S. cerevisiae deletion strains, locus YOR106W, strain vam3, hits give low values 1.03 | S. cerevisiae deletion strains, locus YOR136W, strain idh2, hits give low values 0.993 | S. cerevisiae deletion strains, locus YOR144C, strain elg1, hits give low values 0.997 | S. cerevisiae deletion strains, locus YOR184W, strain ser1, hits give low values 0.956 | S. cerevisiae deletion strains, locus YOR231W, strain MKK1, hits give low values 0.981 | S. cerevisiae deletion strains, locus YOR265W, strain rbl2, hits give low values 1.01 | S. cerevisiae deletion strains, locus YOR270C, strain vph1, hits give low values 1.05 | S. cerevisiae deletion strains, locus YOR290C, strain snf2, hits give low values 1.03 | S. cerevisiae deletion strains, locus YOR316C, strain cot1, hits give low values 1 | S. cerevisiae deletion strains, locus YPL051W, strain arl3, hits give low values 1.01 | S. cerevisiae deletion strains, locus YPL055C, strain LGE1, hits give low values 0.989 | S. cerevisiae deletion strains, locus YPL078C, strain atp4, hits give low values 1.02 | S. cerevisiae deletion strains, locus YPL106C, strain sse1, hits give low values 1.07 | S. cerevisiae deletion strains, locus YPL240C, strain hsp82, hits give low values 0.985 | S. cerevisiae deletion strains, locus YPL241C, strain CIN2, hits give low values 1.01 | S. cerevisiae deletion strains, locus YPL256C, strain CLN2, hits give low values 0.974 | S. cerevisiae deletion strains, locus YPR119W, strain clb2, hits give low values 1 | S. cerevisiae deletion strains, locus YPR141C, strain kar3, hits give low values 0.996 | S. cerevisiae deletion strains, locus YPR163C, strain tif3, hits give low values 1.02 | S. cerevisiae deletion strains, locus YPR167C, strain met16, hits give low values 0.997 | S. cerevisiae deletion strains, strain wtn01, hits give low values 1.03 | S. cerevisiae strains, strain wild type, hits give low values 0.998
